The supplement of paper PMC6555819

tested on: RXRa homodimer (NR concentration 180 nM); assay: PBM binding z-score (relative to random genomic background probes); higher = stronger binding; sequences stand for … in GC…GCGATTGACAGCGTAGAATGAAGG
How it was run: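 Binding buffer was PBS pH 7.4 with 2% milk, 0.02% Triton X-100, 1 mM DTT, 0.2 mg/mL BSA and 0.4 mg/ml salmon testes DNA. In it, ligand-free nuclear receptor dimers were incubated 1 h on custom Agilent 4×180K protein-binding microarrays carrying double-stranded probes. Antibodies against each partner (one per run) detected binding, and z-scores were calculated against random background probes after regression normalization of scanned fluorescence.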

| Sequence | PBM binding z-score |
| --- | --- |
| TGAATGAGGTTAAAGATCAGAGAACGTGGCGTCG | 3.86 |
| GCAGACAGGTGAAACGCAGGTAAGTCAGGGTGGC | 0.479 |
| TGTCATAGTTCAAAGGTAACGTAAGTATCCACAC | 5.18 |
| TAGCCTAGGTCATTAAGGGGCCAGTATAGAAAGC | 2.52 |
| CGGACGAGGGCATGAGTTGATAGCAAATGCCGAT | 0.928 |
| ATCTCAAGGTAAAAGTTCAGTGAATCCCGAGGAT | 2.21 |
| CCTACTGGCCCAAGGTCATTGATCAGTCAAAGCA | 3.16 |
| GGATCGAGGGCAAAGTTGATAGCATCTGTCGACG | 2.08 |
| AGTCAAAGTGCACTAGGTAACGTAAGATTCAGCT | 0.453 |
| AGAACGAGGGCACGCGGAGTTGATAGCAGAGTAG | 1.66 |
| CCTCGGAGGACAATAGGAGGTCAGAGCTGCCAGA | 1.64 |
| CCGACTGGGCCAAGGTTACCATAACGCACAGCCA | 0.719 |
| TCATATAGGGAAACAGGTGAAAGTCCGTAAGTTA | 0.796 |
| TAGCCTAGGTCATGCGGGCCAGTTTAGTGTCGGC | 3.2 |
| ACTAGCAGGCCAAATTTGGGTCACTCAAACAAAG | 0.936 |
| CAAACTAGGTCAGAGGTCAAAGTCGAGCCAACCA | 9.16 |
| TTACCAAGGAGAAGGTCGTTGATCCCTCTGTAGA | 1.27 |
| AGTCACAGTTCAGGACGAGGTAACGTAAAGCACG | 1.28 |
| TCATATAGGTAATACAGGTGCAAGTCGGCATCTA | 0.938 |
| CCGAGTAGGTTACGGGGCATTCAGGCAACGGTGA | 1.16 |

| Sequence | PBM binding z-score |
| --- | --- |
| CAAACTAGGTCAACAGGTCAAAGTCCGCTTCCCG | 5.98 |
| ATCTCTAGGTAAGACTCAGTTCTGTGAAGAACGC | -0.166 |
| ATCTCTAGGTAACAAGTTCAGAGAAAGAGAGGAC | 1.04 |
| TCATATAGGTAAAAGGTGAAAGTAGGTGTGGTAA | 3.34 |
| TCTCGGAGGGCACGAAAGGTCAGAGCTCGACATC | 5.58 |
| GCGACTGGGGCATCAGCAGGTTACCGTAACTTAA | 0.309 |
| CAAACTCGGTCAAAGGTCAAAGTCGAGCCAACCA | 9.27 |
| ATCTCTACGTAAAGTTCAGTGAAAGATCGATAGA | 1.2 |
| GCTAGCAGGACATTTGGGTCACTCAATGACGGGC | 0.598 |
| TCTTGTAGATCAAGCAGGATAAGAAAGCCTGAGT | -0.0789 |
| ACAGACAGGTGAGTGAAGGTAAATCAGCTGGACG | 0.24 |
| CATACAGGGCCAGCTAGGCCAGAGTAGGGACGGC | -0.173 |
| GCGACTGGGGCAAAGCAGGTTACCAAAAGGTTGG | 0.52 |
| GCTGCTAGGTCAACTGTTGGTCAGCTAAAGCTCG | 3.12 |
| CCTACTGGGCCATCAGGGCATTGATATCAACGTT | -0.308 |
| CCTACTGGGCCAAGGTCATCGATCAGTCAAAGCA | 3.79 |
| CCTTACGGGTCACGAGGTTATCGCACGACGAGCG | 7.47 |
| ATCGAAAGGACGAGGTGAGTATAGAGAAAGGGAA | 0.312 |
| TCATATATGTAAACAGGTGAAAGTCCGTAAGTTA | 0.989 |
| CCTAGCAGCCCAGGGTCACTCAAGCATTTCGCTT | 3.38 |
